Hit rate of the full screen: of about 390,000 compounds, about 2,200 (0.56%) were called active. Entries that show only a call come without a potency. Inconclusive results (about 3%) are left out. This is one part of a sample in which actives are shown more often than they occur. Calls follow the shape of the dose curve; as a rule, active = well fitted inhibition curve with a large enough effect; inconclusive = small, poorly fitted or top-dose-only effect; inactive = no such curve, though single readings can be large or run the other way.
Target: Chromobox protein homolog 1 (Homo sapiens) (UniProt P83916)
Assay: HTS for Inhibitors of HP1-beta Chromodomain Interactions with Methylated Histone Tails; also: nearly all actives have a fitted effect of over 70% in size
Conditions: AlphaScreen HP1-beta / biotin-H3K9me3 peptide binding; series mostly up to 114 µM
Source text: As our understanding of epigenetics expands, it is becoming clear that players in this field are potential targets for drug development. This area of epigenetic therapy has established applications for the treatment of cancer and neurological diseases. We have been involved in this field for a number of years and have performed high-throughput screens to identify the first small molecule inhibitors of protein methyltransferases. These methyltransferases target multiple substrates, and thus regulate many arms of an epigenetic pathway. The methylation of different substrates often generates docking sites for effector proteins that harbor binding domains (chromo, tudor, PHD, MBT and ANK repeats). It has been proposed that the binding sites generated for different proteins by these post-translational modifcations mediate downstream effects on chromatin. Consistent with this theory, di- and tri-methylation of histone H3K9 facilitates the binding of heterochromatin protein HP1. The HP1 protein harbors a chromodomain that is responsible for the methyl-dependent interaction between HP1 and lysine 9 of histone H3. HP1 was first described in flies as a heterochromatin associated protein that can regulate gene silencing. It harbors a chromodomain that binds H3K9me3. In addition, it harbors a chromoshadow domain that interacts with a large number of proteins that are involved in heterochromatin formation and gene repression. There are three highly related HP1 isoforms. All three variants are associated with pericentric heterochromatin and it is not clear whether they have specific or redundant functions. MPP8 is also involved in the repression of gene in euchromatic regions (unpublished data) and like HP1 its chromodomain binds H3K9me3. MPP8 harbors an ankyrin repeat region that is likely involved in binding and recruiting interacting proteins with transcriptional repressive function, much like the chromoshadow domain of HP1 does. We hypothesize that by inhibiting specific protein-protein interactions we will be able to develop compounds that block a single arm of an epigenetic pathway. The specificity attained by blocking a single protein-protein interaction will be far greater than that attained by blocking the enzyme that regulates one of many interactions. Low-affinity protein-protein interactions (Kd in the single- to double-digit micromolar range) such as those discussed here have been very difficult to assay by traditional techniques such as fluorescence polarization or fluorescence resonance energy transfer. We have developed a sensitive chemiluminescence-based assay (Quinn, et al. 2009), which serves as the starting point for this project. The following is a validation assay to identify lead compounds that can block methyl-dependent protein-protein interactions (specifically HP1-beta), which can be used as probes to analyze these methyl-driven interactions and perhaps even developed into targeted epigenetic therapies. NIH Chemical Genomics Center [NCGC] NIH Molecular Libraries Probe Centers Network [MLPCN] MLPCN Grant: DA031087 Assay Submitter (PI): Mark Bedford, University of Texas, Medical Anderson Cancer Center, TX
To each well, 2 uL of HP1-beta protein (final 50 nM) and 1 uL biotinylated histone peptide trimethylated at Lys9 [b-H3(1-18)K9me3] (final 50 nM) was added in 1x PBS buffer, pH 7.4, containing 0.01% Tween-20 using a nanoliter dispenser. Formation of a protein-peptide complex proceeded at room temperature for 30 min. A Kalypsys pin-tool was employed to transfer 23 nL of library compound solution in DMSO to each well. Aurintricarboxylic acid (ATA) was used as an intraplate control with a 12-point titration in duplicate. Following a 30 min incubation of the protein-peptide complex with compounds at room temperature, a mixture of 40 ug/mL each streptavidin-coated donor and nickel chelate acceptor AlphaScreen beads (final 10 ug/mL) was added in a 1 uL dispense for a final volume of 4 uL. […]
Potency is read from the fitted curve at half-maximal effect.

Chain of Chromobox protein homolog 1 (Homo sapiens) (P83916 whole entry, looked up): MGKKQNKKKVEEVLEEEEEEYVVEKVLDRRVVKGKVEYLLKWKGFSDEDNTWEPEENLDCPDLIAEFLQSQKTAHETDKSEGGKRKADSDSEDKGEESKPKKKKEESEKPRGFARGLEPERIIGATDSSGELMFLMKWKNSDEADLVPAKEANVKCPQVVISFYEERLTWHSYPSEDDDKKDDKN

Structure (SMILES) | Potency
COc1ccccc1CN1CCN(C(=O)Cc2ccccc2)CC1 | 14.1 µM (active)
COc1cc(Cl)ccc1Nc1ncc(C(=O)N2CCN(c3ccccc3OC)CC2)c2ccccc12 | inactive
O=C(c1ccccc1[N+](=O)[O-])N1CCC2(CC1)OCCO2 | inactive
CCOCCCNC(=O)c1c(NC(=O)c2nc(SC)ncc2Cl)sc2c1CCCC2 | inactive
Nc1nc(NC(=O)/C=C/c2ccc(F)cc2)nn1-c1ccccc1 | inactive
Cc1ccc2c(c1)C1CN(C)CCC1N2C(=O)c1ccccc1NS(=O)(=O)c1ccc(F)cc1C (stereo not given) | inactive
CCc1ccc(C2C(C#N)=C(N)Oc3n[nH]c(CC(=O)OC)c32)cc1 (stereo not given) | inactive
O=C(Cc1ccccc1)N1CCN(C2CCCCCC2)CC1 | 79.4 µM (active)
C=CCOC(=O)c1ccccc1C(=O)OCC=C | inactive
Cc1cc(C)c2c(c1)NP(=S)(c1ccccc1)N2 (stereo not given) | 50.1 µM (active)
O=c1c2ccccc2ccc2ccc(P(=O)(O)O)cc12 | inactive
O=C(Cc1ccccc1[N+](=O)[O-])N1CCN(Cc2ccc3c(c2)OCO3)CC1 | inactive
O=C(Cc1ccc(Cl)cc1)NCCN1CCN(C(=O)Cc2ccc(Cl)cc2)CC1 | inactive
COc1cccc(N2C(=O)NC(=O)/C(=C\c3ccc([N+](=O)[O-])s3)C2=O)c1 | 31.6 µM (active)
c1ccc(CC2CCCCN2)cc1 (stereo not given) | inactive
CCN(CC)c1ccc(C2C(C(N)=O)=C(C)Nc3nc(SCc4ccccc4)nn32)cc1 (stereo not given) | inactive
CCc1ccccc1NC(=O)c1sc2nc3c(cc2c1N)CN(Cc1ccccc1)CC3 | inactive
CC(=O)c1ccc(OC(=O)N2CCOCC2)cc1 | inactive

Structure (SMILES) | Potency
CN(C(=O)CSc1nc2ccc(NC(=O)COc3ccccc3)cc2s1)c1ccccc1 | inactive
CCOC(=O)CNC(=O)N1c2ccccc2Sc2ccccc21 | inactive
O=C(CSc1ccccc1)Nc1ccc(C(=O)Nc2cccc(O)c2)cc1 | inactive
COc1ccc(N2C(=O)/C(=C/c3ccco3)C(=O)NC2=S)cc1 | 14.1 µM (active)
COc1ccc(CNC(=O)c2cc3c(-c4ccccc4F)nn(C)c3s2)c(OC)c1 | inactive
C[C@H]1CN([C@@H](C)CO)C(=O)Cc2cc(NC(=O)Cc3ccccc3)ccc2O[C@H]1CN(C)S(=O)(=O)c1cccs1 | inactive
CCn1cc2nc(SCc3ccccc3Cl)n(CCc3ccccc3)c(=O)c2n1 | inactive
O=C(O)c1cc[c]([Sb](=[O])([OH])[OH])cc1[N+](=O)[O-] | 0.794 µM (active)
O=C(OCC(=O)c1cccs1)C1=COCCO1 | inactive
c1ccc(CCNC2CCCCCC2)cc1 | inactive
O=c1[nH]c(=S)[nH]c(O)c1/C=C1\C=Nc2ccccc21 | inactive
O=C(COc1ccccc1Cl)Nc1ccc2nc(SCC(=O)N3CCCC3)sc2c1 | inactive
Brc1cc(Br)c(Oc2cc(Br)c(Br)cc2Br)cc1Br | inactive
Cc1ccsc1/C=N/NC(=O)Cc1cc(=O)[nH][nH]1 | inactive
Cc1cc2n(n1)C(c1cc(C(C)(C)C)c(O)cc1O)Nc1ccccc1-2 (stereo not given) | inactive
CCOc1ccc(S(=O)(=O)NCc2ccc3c(c2)OCO3)cc1C | inactive
O=C(O)C1CSC(c2cccnc2)N1 (stereo not given) | 17.8 µM (active)

— PubChem BioAssay AID540317 (National Center for Advancing Translational Sciences (NCATS), 2011)
